This passage reports PBM binding z-score results from the supplement of paper PMC6555819.

The test system of the assay is VDR:RXRa (NR concentration 270 nM, RXRa partner concentration 90 nM). The experiment in a line: PBM binding z-score (relative to random genomic background probes); higher = stronger binding; sequences stand for … in GC…GCGATTGACAGCGTAGAATGAAGG
On the procedure: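 Protein-binding microarray (Agilent 4x180K custom design, double-stranded 60-nt probes: 5' GC cap, 34-nt variable region, 24-nt constant primer region; full probe sequence given). Purified or IVT nuclear receptor:RXRα heterodimers (3:1 NR:RXRα, mostly 270:90 nM) or homodimers were incubated for 1 h in PBS with 2% milk and no ligand, then detected with Alexa488 antibodies. Fluorescence from o1-orientation probes (~5 replicates averaged) was converted to z-scores against 500 random hg19 background probes. Variable regions are seed direct-repeat (DR0–DR5) sites, all their single-nucleotide variants and half-site ablations.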
For the sequence TATTGTAGATCAAGCAGGTTAAGAAAGCCTGAGT, the PBM binding z-score is 0.301. Under TAGCATAGGTCAGATCGGGCCAGTATACGCTATA stands 1.77; under TCATACAGGTAAACAGGTGAAAGTCCGTAAGTTA, 1.2.

Regarding TAGCCTAGGTCATTCAGAGGCCAGTATAGAAAGC, the PBM binding z-score was 2.84. The same measure for ACAGACAGGTGAGTGCAGGTAACTCAGCTGGACG: -0.127; for TCTTGTAGATCAGCAGGATAAGAAAGCTGGCCAA: -0.113. Under CATACAGGGTCAGCTTGGCCAGAGTAGGGACGGC stands 2.81. The same measure for GCTCTTAGTTGAAAGGGCAACCGAATGATTCTCG: 0.445. For TTACCACGGTGAAGGTCGTTGATCCCTCTGTAGA, the PBM binding z-score was 0.957. For CCTTACGGGCCACTGACAGGTTATAGCATTTGGA, the PBM binding z-score is -0.202.

For AGAATGAGGTTATACGTAGATTAGGGAAGAAAGT, the PBM binding z-score was 1.44. Under CGTCCAATGTCATAGGAGGTCAGTGAAGACAGAT stands 3.45. The sequence CCTAGCAGGCCAATCCGGGTCACTCAAGGCTTGA had a PBM binding z-score of 2. Under CGAACTAGGGCAGAACAGGACAGTGAAGGATGAT stands -0.31. Under TAGCCTAGGTCAGATCGGGCCAGTAAACGCTATA stands 0.5. The same measure for GCTTGTAGATGAAGGTTAAGAAAGACTAAGCTAA: -0.396; for ACTCGGAGGACAATGGTCAGAGCTACGCCAGTGA: -0.697; for AATACAGGGACACTAGGCCAGAGTAGGTACGAAT: -0.219.

Turning to CCTTACGGGTCAAGAGGTTATAGCACGACGAGCG, the PBM binding z-score turned out to be 4.09.

On to ATCGAAAGGTCTAGGTGAGTATAGAGAAAGGGAA, for which the PBM binding z-score is 0.435. Under GCGACTGGGGCAAAGCAGGTTACCATTAGGTTGG stands -0.0809. Under CCTTACGGGTCAAGGGTATAGCACGGGTGGTACG stands 3.22; under CGAACTAGGTCAGAACAGGACAGGGAAGGATGAT, 0.511. The same measure for CGTCCAAGGTCAATGCTAGGTCAGTGGAAGCATT: 4.77; for ATCGAAAGGTCGACGAGGTGAGTAGACACCGTTT: 5.23; for CTTCCAAGGTCAAAGGTCAGTGAAGAGATGACGG: 6.57. The sequence GCTATTAGTTGAAAGCGCAACCGAATGATTCTCG returned a PBM binding z-score of -0.272. Under CCTCGGAGGACAGAAGGTCAGAGTTGTCCGCTTT stands 1.12; under GATACAGCGTCAGCTAGAGGCCAGAGTATGGAAA, -0.922. The same measure for CCTCGGAGGATAACAGGAGGTCAGAGCTGCCAGA: 1.5; for TGAATGAGGTTAGAGATCAGGGAACGTGGCGTCG: 0.296; for ATATGTAGGTTAGCTGGGGTCTTTCAGACTAGGC: 1.28. Under TCAGATAGGTGAAGGTAACTCAGGTACGCAGTCG stands 0.796.

CAAACTGGGTCACAGAGGTCAAAGTCCGTGCGTA came in with a PBM binding z-score of 7.58. Under TCTATTAGTTGATTAGGGCAACCCAAACAGCGGA stands 0.694; under CTCGAAAGGTCGGTTTAGGTGAGTATACGGATAA, 1.28; under TCTTGTAGATCAAGCAGTTTAAGAAAGCCTGAGT, 0.549. Under TAGCCTAGGTCATTGGGCCAGCATAGTACGCATC stands 2.14. Under CCTGCTACGTCAATGGTCAGCTAAAGCAGCTCGC stands -0.379. The sequence CCTAACGGGTCACGAGGTTATAGCACGACGAGCG yielded a PBM binding z-score of 4.74.
